Screens (PubChem BioAssay)
Shown are actives, neighbours in structure and some others; about 2.3% of the full set was active somewhere.
LGR2 inh: inhibitors of bursicon-induced LGR2 CRE-luciferase signal, primary screen, cell-based, HEK293, CRE-luciferase reporter, bursicon stimulation; Drosophila bursicon receptor LGR2 (rickets); bursicon-stimulated, 4 h; inhibition, % at 9.99 µM; hit rate 0.35% among 380,000; AID 720647, 2013;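 active means drop in luminescence signal, shown as inhibition above about 50% in the replicate tests, limit read from the data, passing the limit was not always enough; inconclusive means probably only some replicates passing the limit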;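 further: agonist challenge used bursicon conditioned medium at about half maximal strength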
CF NFkB inh: inhibitors of PAF-induced NF-kB signaling, primary screen, cell-based, GFP fluorescence, uHTS. inhibition, % at 5 µM. KKLEB NF-kB-GFP reporter, GFP fluorescence overnight. hit rate 0.86% among 360,000;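 active means at least 50% inhibition at 5 µM, scaled per plate between neutral and stimulator controls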;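 further: PAF is a Pseudomonas aeruginosa culture filtrate used as stimulus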
hiPSC survival: enhancers of single-cell hiPSC survival, primary screen, ATPlite luminescence. survival enhancement, % at 20 µM. 100% = ROCK inhibitor wells, 0% = DMSO. hit rate 0.044% among 360,000; in the data active means survival enhancement above about 18%;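 further: cells exposed to compounds for 16 hours before the ATP read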
TWEAK Fn14 block: inhibitors of TWEAK-Fn14 signaling, primary screen, luciferase reporter cells, uHTS; TWEAK-stimulated Fn14 reporter cells, luciferase luminescence, 8 h; inhibition, % at 10 µM; hit rate 2% among 360,000; in the data active means inhibition above about 50%
KKLEB tox: cytotoxicity in KKLEB CF airway cells, primary screen, cytotoxicity control for CF NF-kB inhibitor project, cell-based, uHTS, fluorescence assay plates | AID 602141, 2011 | activity change (cytotoxicity), % at 5 µM | KKLEB CF airway cells viability, ATPlite luminescence, overnight; hits give low values; cells stimulated with P. aeruginosa culture filtrate | hit rate 0.36% among 360,000;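 active means corrected activity change at or below -50% at 5 µM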
HIF-2a block: HIF-2a reporter inhibitors, primary screen, luminescence, 786-0 RCC cells | 786-0 RCC cells HIF-2a reporter, luciferase luminescence, overnight | inhibition, % at 18.8 µM | hit rate 0.72% among 360,000 | AID 624352, 2012;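 active means inhibition of the luminescence signal of 40% or more relative to plate controls, in a single-dose primary screen at 18.75 µM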
Each line names hits and unclear results; the compound was inactive in the other large screens.

C[C@@H]1CN([C@H](C)CO)C(=O)c2cc(N(C)C)ccc2O[C@@H](C)CCCCO[C@@H]1CN(C)C(=O)c1ccncc1	none (no result: CF NFkB inh, hiPSC survival, TWEAK Fn14 block, KKLEB tox, HIF-2a block)
Cc1cc(O)c(C=O)c2c1C(=O)Oc1c(CO)c(O)c3c(c1O2)C(O)OC3=O (configuration not stated)	TWEAK Fn14 block 55.9 (no result: LGR2 inh)
Nc1nc2ccccc2n1/N=C/c1ccc(-c2ccccc2)o1	TWEAK Fn14 block 53 (no result: LGR2 inh)
Cc1ccc(S(=O)(=O)Nc2cccc3c2O[C@H](CN(C)Cc2ccc(C(F)(F)F)cc2)[C@@H](C)CN([C@H](C)CO)C3=O)cc1	none (no result: CF NFkB inh, hiPSC survival, TWEAK Fn14 block, KKLEB tox, HIF-2a block)
Cc1ccnc(Nc2nc(-c3ccccc3)cs2)c1	TWEAK Fn14 block 53
Cc1ccc(C(=O)NC(=C(Cl)Cl)S(=O)(=O)c2ccc(C)cc2)cc1	TWEAK Fn14 block 54
CN(C)c1ccc(C(=O)c2ccc(O)cc2O)cc1	none (no result: LGR2 inh)
CC1OC(Nc2ccc(N=Nc3ccccc3)cc2)C(O)C(O)C1O (configuration not stated)	none
CC1=NOC(=O)/C1=C\c1ccc(-c2cccc(Cl)c2)o1	CF NFkB inh 93, TWEAK Fn14 block 67, HIF-2a block 83 (no result: LGR2 inh)
CCC(CC)c1nnc(NC(=O)c2cccc(S(=O)(=O)N3CCc4ccccc43)c2)s1	none
CC(=O)c1c(C)[nH]c(C(=O)Nc2nc(-c3ccc(Cl)cc3)cs2)c1C	TWEAK Fn14 block 67.7
COCC(=O)N1CC2(C1)[C@@H](c1ccc(-c3ccc(F)cc3)cc1)[C@H](CO)N2C(C)=O	none (no result: CF NFkB inh, hiPSC survival, TWEAK Fn14 block, KKLEB tox, HIF-2a block)
C[C@H](CO)N1C[C@H](C)[C@@H](CN(C)C(=O)C2CCC2)Oc2cc(-c3ccc(F)cc3)ccc2S1(=O)=O	none (no result: CF NFkB inh, hiPSC survival, TWEAK Fn14 block, KKLEB tox, HIF-2a block)
COc1ccc(-c2ccc([C@@H]3[C@H](C#N)N(C(=O)NC4CCCC4)[C@H]3CO)cc2)cc1	none (no result: CF NFkB inh, hiPSC survival, TWEAK Fn14 block, KKLEB tox, HIF-2a block)
Cc1ccc(-c2cc(=O)c3ccccc3[nH]2)cc1	none
CSc1ccccc1C(=O)Nc1ccc2c(c1)OCCO2	none (no result: LGR2 inh)
CO[C@@H]1CN(C)C(=O)c2cc(NC(=O)Nc3ccccc3F)ccc2OC[C@H](C)N(CC2CC2)C[C@H]1C	none (no result: CF NFkB inh, hiPSC survival, TWEAK Fn14 block, KKLEB tox, HIF-2a block)
Cc1cccc(C(=O)Nc2ncc(CN3CCOCC3)s2)c1	TWEAK Fn14 block 66
Cc1nnc(N(CCC#N)CCC#N)s1	TWEAK Fn14 block 85 (no result: LGR2 inh)
N[C@H]1CC[C@H](CCn2cc(C3CC3)nn2)O[C@@H]1CO	none (no result: CF NFkB inh, hiPSC survival, TWEAK Fn14 block, KKLEB tox, HIF-2a block)
Cc1ccc(S(=O)(=O)ON=C2CCN(S(=O)(=O)c3ccccc3)CC2)cc1	none (no result: LGR2 inh)
COC(=O)N(C)c1nc2ccccc2s1	none
C[C@H]1CN([C@@H](C)CO)C(=O)c2cccc(NS(=O)(=O)c3ccccc3)c2O[C@H]1CN(C)S(=O)(=O)c1ccc(Cl)cc1	none (no result: CF NFkB inh, hiPSC survival, TWEAK Fn14 block, KKLEB tox, HIF-2a block)
Cc1cccc(N2CCN(C(=O)C3CCN(c4ncnc5c4nc4n5CCCCC4)CC3)CC2)c1C	LGR2 inh inconclusive, TWEAK Fn14 block 80
COC(=O)c1ccc2c(c1)C(NC(C)=O)CCc1cc(OC)c(OC)c(OC)c1-2 (configuration not stated)	CF NFkB inh 59
O=C(O)c1ccc(N/N=C/c2ccc(-c3ccccc3)cc2)cc1	none
Cc1ccccc1C(=O)Oc1cccc(Nc2ncnc3ccccc23)c1	TWEAK Fn14 block 53.0 (no result: LGR2 inh)
O=C(c1ccc(Cl)cc1)c1ccc(CN2C(=O)c3ccccc3C2=O)o1	none (no result: LGR2 inh)
CCN1CCN(S(=O)(=O)c2ccc(Cl)c(C(=O)N(C)Cc3cccs3)c2)CC1	KKLEB tox -52
O=C1CCCN1Cc1ncnn1-c1ccccc1	TWEAK Fn14 block 65 (no result: LGR2 inh)
O=C(Nc1ccc(NC(=O)C2CCCCC2)cn1)c1ccco1	TWEAK Fn14 block 75.2 (no result: LGR2 inh)
O=C(Nc1cccc(Oc2ccc(C(=O)O)c(C(=O)O)c2)c1)c1ccc(-c2ccccc2)cc1	LGR2 inh 56
